Assay results from the supplement of paper PMC3545927.
This is one part of the list. The hit rate among all sequences tested is not known here.

B1: HC444 (peptide)
chain: CAPPCVIGGAAGNASASA
B2: FS-2235 (peptide)
chain: CARRRRYEGHAGNASASA
B3: FS-1787 (peptide)
chain: CARRRRLYWGAGNASASA
B4: FS-2182 (peptide)
chain: CARRRRYKKKAGNASASA
B5: FS-3232 (peptide)
chain: CARRRRYAVAAGNASASA
B6: FS-1786 (peptide)
chain: CARRRRLRTAAGNASASA
B7: FS-2801 (peptide)
chain: CARRRRYALSAGNASASA
B8: HC1587 (peptide)
chain: CALIARDQLEAGNASASA
B9: FS-1591 (peptide)
chain: CAGRSRASRGAGNASASA
B10: FS-438 (peptide)
chain: CAGTQRLTRAAGNASASA
B11: FS-241 (peptide)
chain: CAGHSRSRRAAGNASASA
B12: FS-594 (peptide)
chain: CAGRSRRPRLAGNASASA
B13: FS-1205 (peptide)
chain: CAGRSRSRRAAGNASASA
B14: FS-658 (peptide)
chain: CAGRQRKPRPAGNASASA
B15: FS-15 (peptide)
chain: CACRARGMRAAGNASASA
B16: HC595 (peptide)
chain: CAGRDAVILLAGNASASA

Biological target: furin, P09958
Assay: furin cleavage Z-score vs untreated control; higher = more cleavage, active = 3.5 or more, inactive = 1 or less, 8 variable residues between constant flanks
Outline: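 The cleavage Z-score is the log read count relative to furin-free reactions, lowess-adjusted and scaled by median absolute deviation. Counts came from sequencing DNA released from bead-bound 8-mer peptide–cDNA fusions after digestion with purified furin for 7.5, 15 or 30 min.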
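Also: purified furin at 1:10 enzyme:substrate in 50 mM HEPES pH 7.5.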

furin, P09958, sequence (P09958 whole entry): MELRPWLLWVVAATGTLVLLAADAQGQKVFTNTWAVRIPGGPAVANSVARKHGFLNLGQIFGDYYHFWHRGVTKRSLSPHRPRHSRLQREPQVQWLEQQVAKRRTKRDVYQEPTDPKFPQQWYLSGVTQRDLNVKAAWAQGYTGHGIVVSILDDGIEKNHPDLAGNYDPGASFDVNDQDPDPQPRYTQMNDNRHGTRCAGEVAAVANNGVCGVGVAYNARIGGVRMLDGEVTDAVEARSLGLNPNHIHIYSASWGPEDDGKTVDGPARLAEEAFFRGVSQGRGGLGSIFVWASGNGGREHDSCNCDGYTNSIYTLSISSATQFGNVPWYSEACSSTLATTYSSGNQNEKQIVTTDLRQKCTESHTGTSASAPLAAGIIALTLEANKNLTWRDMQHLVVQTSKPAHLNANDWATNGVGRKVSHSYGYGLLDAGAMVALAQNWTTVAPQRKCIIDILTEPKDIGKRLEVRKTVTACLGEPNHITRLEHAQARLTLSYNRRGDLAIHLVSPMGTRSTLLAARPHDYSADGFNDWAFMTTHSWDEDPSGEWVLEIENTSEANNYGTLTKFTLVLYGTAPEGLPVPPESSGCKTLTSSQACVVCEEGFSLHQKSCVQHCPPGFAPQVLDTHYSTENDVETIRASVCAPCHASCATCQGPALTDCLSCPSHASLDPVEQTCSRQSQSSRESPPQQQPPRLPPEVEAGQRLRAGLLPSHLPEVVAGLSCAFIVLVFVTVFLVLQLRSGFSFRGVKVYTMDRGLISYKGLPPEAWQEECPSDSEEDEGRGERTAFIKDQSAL

Sequence | furin cleavage Z-score (7.5 min) | furin cleavage Z-score (15 min) | furin cleavage Z-score (30 min)
B1 | -0.324 (inactive) | -0.267 (inactive) | 0.0653 (inactive)
B2 | 0.411 (inactive) | 0.839 (inactive) | -0.246 (inactive)
B3 | -0.939 (inactive) | 0.513 (inactive) | -1.89 (inactive)
B4 | -0.133 (inactive) | -0.187 (inactive) | -0.000733 (inactive)
B5 | 4.58 (active) | 6.75 (active) | 6.05 (active)
B6 | 2.03 | 3.9 (active) | 4.2 (active)
B7 | 5.16 (active) | 9.42 (active) | 8.62 (active)
B8 | 1.19 | -0.286 (inactive) | 0.308 (inactive)
B9 | 0.169 (inactive) | 0.355 (inactive) | 0.871 (inactive)
B10 | 5.42 (active) | 7.11 (active) | 7.04 (active)
B11 | 9.52 (active) | 9.9 (active) | 7.81 (active)
B12 | 5.82 (active) | 7.31 (active) | 7.21 (active)
B13 | 11.2 (active) | 9.2 (active) | 6.8 (active)
B14 | -0.103 (inactive) | -1.02 (inactive) | -0.398 (inactive)
B15 | -0.759 (inactive) | -0.9 (inactive) | -0.752 (inactive)
B16 | -0.947 (inactive) | -0.587 (inactive) | -0.719 (inactive)
